From PubChem
In the library only some 0.9% were active in any assay of this set; here they are far more common.
SRC1 TRFRET art – TR-FRET artefact, counter-screen to PPARgamma/SRC-1 agonist assay | AID 1051 | TR-FRET ratio at 8 µM | 99,000 tested, 0.34% active | TR-FRET detection artefact counter-screen, emission ratio; stronger effect = higher value; in the data active = TR-FRET ratio above about 2300
PPARg SRC-1 ag – PPARgamma-driven SRC-1 recruitment agonism | activation, % at 8 µM | P37231 | AID 631 | PPARgamma-SRC-1 coactivator recruitment biochemical assay | 200,000 tested, 0.41% active; in the data active = activation above about 19%
Target sequence (P37231 whole entry, looked up): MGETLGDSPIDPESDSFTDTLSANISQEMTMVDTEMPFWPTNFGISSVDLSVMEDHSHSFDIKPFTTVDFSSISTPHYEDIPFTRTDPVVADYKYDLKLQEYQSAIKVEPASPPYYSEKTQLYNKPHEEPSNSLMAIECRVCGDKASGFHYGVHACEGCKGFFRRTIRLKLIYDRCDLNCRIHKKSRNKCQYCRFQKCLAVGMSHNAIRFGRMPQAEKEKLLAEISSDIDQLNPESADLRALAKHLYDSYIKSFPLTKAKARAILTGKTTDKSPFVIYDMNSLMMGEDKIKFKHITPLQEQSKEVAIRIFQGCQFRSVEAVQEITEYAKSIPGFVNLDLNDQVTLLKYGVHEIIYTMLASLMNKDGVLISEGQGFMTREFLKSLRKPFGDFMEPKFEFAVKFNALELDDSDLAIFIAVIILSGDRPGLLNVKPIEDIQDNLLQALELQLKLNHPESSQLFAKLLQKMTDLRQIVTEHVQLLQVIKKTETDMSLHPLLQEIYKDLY
SRC3 TRFRET art – counter-screen for PPARgamma SRC-3 recruitment agonists: TR-FRET artefact; PPARgamma/SRC-3 format; stronger effect = higher value; AID 1048; 99,000 tested, 0.39% active; TR-FRET ratio at 8 µM
PPARg SRC-3 ag – agonists of human PPARgamma SRC-3 coactivator recruitment; P37231; 200,000 tested, 0.26% active; activation, % at 8 µM; biochemical PPARgamma/SRC-3 coactivator recruitment assay; in the data active = activation above about 23%
SRC2 TRFRET art – flags TR-FRET format artefacts in PPARgamma SRC-2 recruitment agonist screen. TR-FRET ratio at 8 µM. 200,000 tested, 0.4% active. TR-FRET artefact counter-screen; stronger effect = higher value
PPARg SRC2 recr – PPARgamma-driven SRC-2 recruitment agonism; P37231; PPARgamma LBD-SRC-2 recruitment, biochemical; activation, % at 8 µM; 200,000 tested, 0.34% active; in the data active = activation above about 22%
Numbers stand for hits; – = inactive; · = not tested or not shown. Rule as the data show it, unless noted: active = TR-FRET ratio above about 2000; inactive = the rest.

SMILES	SRC1 TRFRET art	PPARg SRC-1 ag	SRC3 TRFRET art	PPARg SRC-3 ag	SRC2 TRFRET art	PPARg SRC2 recr
COc1cccc(-c2ccc(C#N)c(SCC(=O)NCCc3cccc(Cl)c3)n2)c1	·	–	·	–	1982	–
COc1ccccc1N1CCN(C(=O)c2ccc(N3CCCC3=O)cc2)CC1	·	–	·	–	–	–
COc1ccc(OC)c(-c2csc(NC(=O)c3ccc4c(c3)OCO4)n2)c1	–	–	2559	–	–	–
O=C(COC(=O)c1ccccc1O)Nc1ncc(Cl)cc1Cl	–	–	–	–	–	–
CCCCOc1ccc(C(=O)N/C(=C/C=C/c2ccccc2)C(=O)O)cc1	–	–	–	30	–	–
CN1c2ccsc2/C(=N/Nc2ccccc2)CS1(=O)=O	–	–	–	–	2054	–
CCCCN(Cc1ccccc1)C(=O)CCN1C(=O)C2C3C=CC(C3)C2C1=O (stereo not drawn)	–	–	–	–	–	–
COc1cccc(NC(=O)CSc2nc(N)cc(N)n2)c1	·	–	·	–	–	–
Cc1cccc(NC(=O)c2sc3nc(-c4ccc(F)cc4)cn3c2C)n1	·	36	·	–	–	–
O=C1OCCC1Sc1nnc(-c2ccc(Br)cc2)o1 (stereo not drawn)	·	–	·	–	–	24
CCOc1ccc(S(=O)(=O)c2c(C(=O)c3ccc(C)cc3)cnc3cc4c(cc23)OCCO4)cc1	2755	–	2812	–	2406	–
O=C(c1ccc(Br)cc1)c1sc(N2CCOCC2)nc1-c1ccccc1	–	–	2783	–	–	–
FC(F)Oc1ccc(NC(=S)NCc2ccccc2)cc1	–	–	–	–	–	–
O=C(Nc1ccc(-c2cc3ccccc3oc2=O)c(Cl)c1)c1cccnc1	·	–	·	–	–	–
COc1cccc(NC(=S)/C(=C(\[O-])c2ccc(OC(F)F)cc2)[n+]2ccccc2)c1	–	–	–	–	1987	–
Cc1ccc(NC(=O)CN2C(=O)N/C(=C/c3cc(C)n(-c4ccc(C(=O)O)cc4)c3C)C2=O)cc1	–	–	–	–	–	–
COc1ccccc1N1CCN(S(=O)(=O)c2cc(C)sc2C)CC1	·	–	·	–	–	–
N#Cc1cc(O)c(-n2nnc3ccccc32)cc1C#N	–	–	–	–	–	26
COC(=O)c1ccc(CSc2nnc(-c3ccccc3)n2C)o1	–	–	–	–	–	–
Cc1cccc(NC(=S)NC(C)(C)CC(C)(C)C)c1	–	–	–	–	–	–
C=CCN(CC=C)S(=O)(=O)c1ccc(NC(=S)NC(=O)c2ccc(-c3ccccc3)cc2)cc1	·	–	·	–	–	–
Cc1ccc(N2CCN(C(=O)c3cccc([N+](=O)[O-])c3)CC2)cc1Cl	–	–	–	–	–	–
Cc1ccc(C)c(S(=O)(=O)N2CCN(CC(=O)Nc3sccc3C#N)CC2)c1	–	–	2054	–	–	–
O=C(Nc1ccccc1)N1CCSc2cc(Cl)ccc21	·	–	·	–	–	–
O=c1c(Cl)c(Nc2cccc(Cl)c2)cnn1-c1nc2ccccc2s1	–	–	2400	–	2092	–
SMILES	SRC1 TRFRET art	PPARg SRC-1 ag	SRC3 TRFRET art	PPARg SRC-3 ag	SRC2 TRFRET art	PPARg SRC2 recr
CCOC(=O)c1c(NC(=O)CSc2nnc(CNc3ccc(F)cc3)o2)sc(C(C)=O)c1C	·	–	·	34	–	–
CC(C)c1ccc(OCC(=O)NC(=S)Nc2ccc3c4c(cccc24)CC3)cc1	·	22	·	–	–	–
O=C(COc1cccnc1[N+](=O)[O-])N1CCN(C(=O)c2ccco2)CC1	–	–	–	–	–	–
Cc1cccc(N2C(=O)CC(Sc3nc(-c4ccccc4)c4cc(Cl)ccc4n3)C2=O)c1 (stereo not drawn)	·	–	·	–	2388	–
Cc1ccc2oc(=O)cc(CN3CCC(C)CC3)c2c1	·	–	·	–	–	23
CCN(CC)c1c(-c2ccccc2)c2cc(C)ccc2[nH]c1=O	–	–	–	–	–	–
Cc1cc(C)c2[nH]c(=O)c(CN(Cc3ccc4c(c3)OCO4)Cc3nnnn3C3CCCC3)cc2c1	·	–	·	–	–	–
Cc1nc(SCC(=O)NC(C)c2ccccc2)c2oc3ccccc3c2n1 (stereo not drawn)	·	–	·	–	–	–
COc1ccc(C2CC(=O)c3c([nH]c(C(=O)OC(C)C)c3C)C2)cc1OC (stereo not drawn)	–	–	3447	32	–	–
COc1ccc(-c2oc3ncn4nc(COc5ccccc5)nc4c3c2-c2ccc(OC)cc2)cc1	·	–	·	–	–	–
COc1ccc(-c2csc(N(Cc3ccccc3)C(=O)COc3ccc(Cl)cc3)n2)cc1	·	–	·	–	–	–
N/C(=N\OS(=O)(=O)c1ccc(Cl)cc1)c1cccnc1	–	–	–	–	–	–
CCOC(=O)c1nn(-c2ccc(Cl)cc2)c2nc(-c3ccc(C)cc3)c(C#N)c(=O)n12	·	–	·	52	–	–
CC(C)c1ccc2c(c1)C(=O)NC(C)(C)C2	·	–	·	–	–	–
CCCC(=O)OCC(=O)Nc1ccc(OC(F)F)cc1	·	–	·	–	–	–
O=C(CSc1nc2c(c(=O)[nH]1)CCC2)Nc1cccc(Cl)c1	·	–	·	–	–	–
CCOc1nc(-c2ccccc2)ccc1-c1noc(-c2ccncc2)n1	–	–	–	–	–	–
COCC(=O)NC(C)c1nc2ccccc2[nH]1 (stereo not drawn)	–	–	–	–	–	–
COc1ccc(C)cc1-n1nnnc1SCC(=O)c1ccc2c(c1)OCCO2	·	–	·	–	3766	–
CSc1cc(-c2ccc(Cl)cc2)n(Cc2ccccc2)c(=O)c1C#N	·	–	·	43	–	–
C/C(=N/NC(=O)Cc1c(C)[nH][nH]c1=O)c1ccc(O)cc1	–	–	–	–	–	–
Cc1csc(NC(=O)CSc2nnc(Cc3cccn3C)n2CCc2ccccc2)n1	–	–	–	–	–	–
Cc1nc(SCC(=O)Nc2ccc(F)cc2)c2oc3ccccc3c2n1	·	30	·	–	–	–
Cc1ccc(NC(=S)Nc2ccc(S(=O)(=O)N3CCOCC3)cc2)cc1S(=O)(=O)N1CCOCC1	–	–	–	–	–	–
NC(N)=N/N=C/c1cccc([N+](=O)[O-])c1O	–	–	–	–	–	–
Cn1cnnc1SCc1ccc(C(=O)N=Nc2c(O)n(C)c3ccccc23)cc1	–	–	–	–	–	23
CCS(=O)(=O)N1CCN(C2CCC(c3ccccc3)CC2)CC1 (stereo not drawn)	·	20	·	–	–	–
CCN(CC)C1=CC(=[N+]2CCCC2)CC(C)(C)C1	–	–	–	–	–	–
O=c1[nH]c(N2CCc3ccccc32)nc2c1CCCC2	·	–	·	–	–	–
CC1CCN(S(=O)(=O)c2cccc(C(=O)Nc3nccs3)c2)CC1	·	–	·	–	–	–
